# Test results as given in PubChem BioAssay (Tox21).
# Inconclusive results are not listed. Values without a mark were called inactive. Calls come from the whole dose curve; as a rule, active = well fitted cell-killing curve with a large enough effect in the repeat runs; inconclusive = weak or mixed curves; inactive = flat fitted curve, though single readings scatter.
# Assay: qHTS RealTime-Glo MT Cell Viability Assay in HepG2 cells - 8 hour (AID 1224873); note: nearly all actives have a fitted effect of over 55% in size
# Details: RealTime-Glo luminescence; series mostly up to 76.8 µM; viability change, negative = cytotoxic: at the top concentration
# Excerpt: National Center for Advancing Translational Sciences [NCATS]
# NIH Chemical Genomics Center [NCGC]
# U.S. Environmental Protection Agency [EPA]
# National Institutes of Environmental Health Sciences [NIEHS]
# National Toxicology Program [NTP]
# U.S. Food and Drug Administration [FDA]
# Measure of cell viability is critical in the cell-base assay. Analysis of cell viability is necessary for the characterization of cell responses to cytotoxic drugs and environmental stress. A RealTime-Glo MT Cell Viability Assay to monitor cell viability in real time of continues cell culture during 40 hours of compound treatment was used to screen Tox21 10K library compounds in HepG2 cells. The RealTime-Glo MT Cell Viability Assay is a nonlytic, homogeneous, bioluminescent method to measure cell viability in real time using a simple, plate-based method. The assay involves adding NanoLuc luciferase and a cell-permeant prosubstrate to cells in culture. Viable cells reduce the proprietary prosubstrate to generate a substrate for NanoLuc luciferase. This substrate diffuses from cells into the surrounding culture medium, where it is rapidly used by the NanoLuc Enzyme to produce a luminescent signal. The signal correlates with the number of viable cells, making the assay well suited for cytotoxicity studies.
# Tox21 Assay Protocol Summary:
# The mixture of HepG2 cell suspension and reagents were dispensed at 600cells/6 ul/well in 1536-well tissue culture treated black solid bottom plates using a Multidrop dispenser. After the assay plates were incubated at a 37 C/5% CO2 incubator for 5 hours, 23 nL of compounds dissolved in DMSO, positive and negative controls was transferred to the assay plate by a pintool work station. The plates were incubated at 37 C for 40 hours. The luminescence intensity were measured at 0h, 8h, 16h, 24h, 32h and 40h time points using ViewLux plate reader during compound treatment.
# % is set by controls: 0 for no effect and ±100 for the full control effect.
row,SMILES,"viability change, negative = cytotoxic"
1,CCOc1ccc(O)cc1,0.874%
2,NCC(=O)CCC(=O)O,6.43% [at 35.3 µM]
3,CN(C)CCN(Cc1ccsc1)c1ccccn1,-0.504% [at 35.3 µM]
4,O=C(O)C1(C(=O)Nc2ccc(Cl)cc2Cl)CC1,2.28%
5,COc1cc2nc(N(C)CCCNC(=O)C3CCCO3)nc(N)c2cc1OC (stereo not given),-10.7% [at 35.3 µM]
6,Nc1cc(C(=O)O)c(O)c(S(=O)(=O)O)c1,4.42%
7,Brc1c2ccccc2c(Br)c2ccccc12,0.903% [at 6.97 µM]
8,O=C(O)C(S)C(S)C(=O)O (stereo not given),5.81% [at 35.3 µM]
9,O=P(O)(OCc1ccccc1)OCc1ccccc1,4.19%
10,CCCCc1ncc(/C=C(\Cc2cccs2)C(=O)O)n1Cc1ccc(C(=O)O)cc1,-4.45% [at 35.3 µM]
11,C[C@@H](c1ncncc1F)C(O)(Cn1cncn1)c1ccc(F)cc1F (stereo not given in full),6.86% [at 35.3 µM]
12,Clc1ccc2c(c1)CCc1cccnc1C2=C1CCNCC1,-10.9% [at 35.3 µM]
13,Cc1nn(C)c(Oc2ccccc2)c1/C=N/OCc1ccc(C(=O)OC(C)(C)C)cc1,-25.5%
14,O=C(O)c1ccco1,3.03%
15,CCC(CC)Nc1ccc(C)c(C)c1,1.06%
16,C/C=C/C(=O)CC,1.2% [at 15.8 µM]
17,OCCN1CCN(CCCN2c3ccccc3C=Cc3ccccc32)CC1,2.13% [at 35.3 µM]
18,CNC(=O)CN(CCN(CCN(CC(=O)[O-])CC(=O)NC)CC(=O)[O-])CC(=O)[O-].O.[Gd+3],10.2% [at 35.3 µM]
19,CCCCCCCCCCCCCCCCOS(=O)(=O)O,-2.31% [at 35.3 µM]
20,Cc1ccc(C(C)OC(=O)C2(C)CCC(C(=O)O)C2(C)C)cc1 (stereo not given),3.3% [at 35.3 µM]

row,SMILES,"viability change, negative = cytotoxic"
1,Cc1ncc(CO)c(C=O)c1O,0.473% [at 35.3 µM]
2,CCO[Si](CCCCl)(OCC)OCC,0.246%
3,C=C1C(=C/C=C2\CCC[C@]3(C)[C@@H]([C@H](C)/C=C/[C@@H](O)C4CC4)CC[C@@H]23)C[C@@H](O)C[C@@H]1O,-1.93% [at 35.3 µM]
4,Cc1oc(-c2ccccc2)nc1CCOc1cccc2c1ccn2CCC(=O)O,-26.8%
5,O=C(O)c1ccc(-n2nc(-c3ccccc3O)nc2-c2ccccc2O)cc1,3.42% [at 35.3 µM]
6,C=CC1CC2C=CC1C2 (stereo not given),-1.98%
7,Cc1c(N)cccc1[N+](=O)[O-],-8.19%
8,O=C(O)c1nc(Cl)c(Cl)c(Cl)c1Cl,2.94%
9,ClCCOCCOCCCl,4.13%
10,NCc1ccccc1Sc1ccccc1CO,5.96% [at 35.3 µM]
11,O=S(c1cc(Cl)cc(Cl)c1O)c1cc(Cl)cc(Cl)c1O,1.62% [at 35.3 µM]
12,C=C(C)C(=O)OCC,0.111%
13,CCCCCCCCCCCCN1CCCCCC1=O,-5.16%
14,CCCCCCCCCCCCCCOS(=O)(=O)O,-4.73%
15,CCn1cc(C(=O)O)c(=O)c2cnc(N3CCNCC3)nc21,-0.592% [at 35.3 µM]
16,CCN(CC)CCOC(=O)C(Cc1cccc2ccccc12)CC1CCCO1 (stereo not given),0.0507% [at 35.3 µM]
17,CN(C)C(=O)NC1(c2ccccc2)CCN(CC[C@@]2(c3ccc(F)c(F)c3)CN(C(=O)c3ccccc3)CCO2)CC1,-5.12%
18,C[Si](C)(CCCN)O[Si](C)(C)CCCN,-2.38%
19,CN1Cc2cc(C(=O)N3CCC(C4CCNCC4)CC3)ccc2NC(CC(=O)O)C1=O (stereo not given),-2.12% [at 35.3 µM]
20,CCC(Cl)CCC(Cl)C(Cl)CC(Cl)C(Cl)C(Cl)CCl (stereo not given),-0.0955%
